Screening results deposited in PubChem BioAssay by several laboratories.
SENP6 inh = SENP6 protease inhibitors, primary screen, biochemical, luminescence, uHTS. Recombinant SENP6 catalytic domain, aminoluciferin luminescence. inhibition, % at 10 µM. 1.8% of 330,000 active. AID 2599, 2010;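 active = inhibition above about 50% at the single tested dose, limit read from the data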
SENP8 block-1 = human SENP8 protease inhibitors, primary screen, biochemical, fluorescence, Nedd8 protein substrate, uHTS; recombinant SENP8; Sentrin-specific protease 8 (Homo sapiens), Q96LD8; inhibition, % at 20 µM; 0.64% of 360,000 active; in the data active = inhibition mostly above about 40%, no sharp cut-off; inactive = mostly below about 27%
Target sequence (Q96LD8 whole entry, looked up): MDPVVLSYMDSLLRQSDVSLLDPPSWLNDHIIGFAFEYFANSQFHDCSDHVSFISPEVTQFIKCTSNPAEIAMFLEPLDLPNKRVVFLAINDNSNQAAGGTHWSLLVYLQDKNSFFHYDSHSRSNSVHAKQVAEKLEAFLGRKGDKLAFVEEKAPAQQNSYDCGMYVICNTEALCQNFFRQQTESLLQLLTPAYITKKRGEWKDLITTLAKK
SENP8 block-2 = SENP8 protease inhibitors, primary screen, biochemical, luminescence. purified SENP8, Z-RLRGG-aminoluciferin cleavage. inhibition, % at 10 µM. Sentrin-specific protease 8 (Homo sapiens), Q96LD8. 1.2% of 330,000 active; in the data active = inhibition above about 50%
Platelet DG rel = inhibitors of platelet dense granule secretion, primary screen, cell-based, MLPCN, human platelets. human platelet-rich plasma, SFLLRN dense granule ATP release, luminescence. inhibition, %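 (compounds screened at 7.5 µM in platelet-rich plasma)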. 0.22% of 300,000 active;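 active = mean replicate score, as percent of positive control, at or above 50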
SENP7 inh = SENP7 protease inhibitors, primary screen, biochemical, luminescence, uHTS; Sentrin-specific protease 7 (Homo sapiens), Q9BQF6; inhibition, % at 5 µM; recombinant SENP7, Z-RLRGG-aminoluciferin luminescence, 40 min; AID 434973, 2010; 1.5% of 330,000 active;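 active = inhibition above about 50% at the single test dose, limit read from the data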
SENP8 conf = SENP8 protease inhibitors, retest, confirmation, biochemical, luminescence, single concentration | shares compounds with SENP7 inh | Recombinant SENP8, Z-RLRGG-aminoluciferin luminescence, 60 min | inhibition, % at 12.5 µM | 40% of 6,200 active;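 active = mean inhibition across replicates above about 50%, limit read from the data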
SENP6 confirm = SENP6 protease inhibitors, confirmation, biochemical, luminescence, single concentration; 58% of 6,200 active; shares compounds with SENP7 inh; recombinant SENP6, Z-RLRGG-aminoluciferin luminescence; inhibition, % at 12.5 µM
SENP7 conf = SENP7 protease inhibitors, retest, confirmation, biochemical, luminescence, single concentration; shares compounds with SENP7 inh; recombinant SENP7, Z-RLRGG-aminoluciferin luminescence, 40 min; inhibition, % at 12.5 µM; 69% of 6,200 active
Casp3 SENP sel = caspase-3 protease inhibitors, confirmation, selectivity assay for SENP inhibitor project, biochemical, single concentration; shares compounds with SENP7 inh; purified caspase-3, Z-DEVD-aminoluciferin luminescence, 60 min; inhibition, % at 12.5 µM; 60% of 6,200 active;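 active = mean inhibition above about 50%, limit read from the data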
Target sequence (P42574 28-227 limits assumed): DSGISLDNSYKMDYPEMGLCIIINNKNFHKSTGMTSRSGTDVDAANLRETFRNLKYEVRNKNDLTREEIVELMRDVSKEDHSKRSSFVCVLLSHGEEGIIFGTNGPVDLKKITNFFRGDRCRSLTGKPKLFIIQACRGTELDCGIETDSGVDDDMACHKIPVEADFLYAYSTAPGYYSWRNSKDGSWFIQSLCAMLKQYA
Luc interf = counter-screen for SENP inhibitors: luminescence interference. 39% of 6,200 active. Pre-incubated SENP8/Z-RLRGG-aminoluciferin, luciferase luminescence interference. shares compounds with SENP7 inh. inhibition, % at 12.5 µM;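 active = mean inhibition above about 50% when retested at one dose, limit read from the data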
Hits are given with their value. Rows were chosen to be rich in hits. Some 2.4% of all compounds tested hit in one or more screens of this group.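 Rule for the calls, unless noted: active = mean inhibition above about 50% in the one-dose retest (limit read from the data); inactive = the rest.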

Screening Cc1ccc(S(=O)(=O)N2CCCCC2)cc1C(=O)OC(C)C(=O)NCC1CCCCC1 (centres undefined) returned SENP6 inh inactive, SENP8 block-1 inactive, SENP8 block-2 inactive and SENP7 inh inactive.
For O=C(Nc1ccc(C(F)(F)F)cc1)c1ccccc1 the results were SENP6 inh inactive, SENP8 block-1 inactive, SENP8 block-2 inactive, SENP7 inh 62.7, SENP8 conf inactive, SENP6 confirm inactive, SENP7 conf inactive, Casp3 SENP sel inactive and Luc interf inactive.
For CCCN(C(=O)Cc1c(C(=O)O)n(C)c2ccccc12)c1cccc(C)c1 the results were SENP6 inh inactive, SENP8 block-1 inactive, SENP8 block-2 inactive, Platelet DG rel inactive and SENP7 inh inactive.
Cc1ccc(NC(=O)ON=C2CCCC2)cc1 was read as SENP6 inh inactive, SENP8 block-1 inactive, SENP8 block-2 inactive, Platelet DG rel inactive and SENP7 inh inactive.
`CCCCN1C(=O)C(=O)N(CC(=O)c2ccc3c(c2)OCO3)C1=O` gave SENP6 inh inactive, SENP8 block-1 inactive, SENP8 block-2 inactive, Platelet DG rel inactive and SENP7 inh inactive.
Cc1cccc2[nH]c(-c3ccc(NC(=O)c4ccco4)cc3)nc12 was read as SENP6 inh 91, SENP8 block-1 inactive, SENP8 block-2 77, Platelet DG rel inactive, SENP7 inh 90, SENP8 conf inactive, SENP6 confirm 80, SENP7 conf 96, Casp3 SENP sel 75 and Luc interf 78.
For O=C(NC(c1cccnc1)c1ccc2c(c1)OCO2)C1CCN(CCOc2ccc(Cl)cc2Cl)CC1 (centres undefined) the results were SENP8 block-1 inactive.
`Cc1c(C(=O)O)cccc1-c1ccc(/C=C2/NC(=O)N(c3ccccc3)C2=O)o1` gave SENP6 inh 64, SENP8 block-1 inactive, SENP8 block-2 60, Platelet DG rel inactive, SENP7 inh inactive, SENP8 conf inactive, SENP6 confirm 79, SENP7 conf 92, Casp3 SENP sel inactive and Luc interf inactive.
For COc1ccccc1C(=O)Nc1ccc2c(c1)CCCN2C(=O)c1cccs1 the results were SENP6 inh 54, SENP8 block-1 inactive, SENP8 block-2 inactive, Platelet DG rel inactive, SENP7 inh 55, SENP8 conf 66, SENP6 confirm 64, SENP7 conf 84, Casp3 SENP sel 65 and Luc interf 58.
`CC(Nc1cc(N2CCOCC2)ccc1[N+](=O)[O-])c1ccccc1` (centres undefined) gave SENP6 inh inactive, SENP8 block-1 inactive, SENP8 block-2 inactive, Platelet DG rel inactive and SENP7 inh inactive.
Screening O=C(NCc1ccccc1)c1ccc(C(=O)NCc2ccccc2)cc1 returned SENP8 block-1 inactive.
For CCOC(=O)N1CCN(C(=O)CSc2ccc3nnc(CCNC(=O)c4ccccc4)n3n2)CC1 the results were SENP6 inh inactive, SENP8 block-1 inactive, SENP8 block-2 inactive, Platelet DG rel inactive and SENP7 inh inactive.
